Most compounds without a hit are left out; they make up all but 1.3% or so of the library.
PrP UTR inh – inhibition of PrP 5' UTR reporter expression; 340,000 tested, 0.35% active; cell-based PrP 5' UTR mRNA reporter, plate reader; inhibition, % (test concentration not listed); in the data active means inhibition above about 52%; further: 0 = median of the neutral control wells
SARS 3CLpro inh – SARS-CoV 3CLpro protease inhibition; P0C6X7; recombinant SARS-CoV 3CLpro, quenched FRET peptide cleavage; inhibition, % at 6 µM; 290,000 tested, 0.14% active; AID 1706; in the data active means inhibition above about 12%
PrPC surface inh – cell surface PrPC inhibition, primary TR-FRET screen. 370,000 tested, 0.43% active. inhibition, % at 13.8 µM. P04156. TR-FRET read-out; in the data active means inhibition above about 24%; further: 0% = median of the test wells and 100% = reference compound wells
CCHFV vOTU inh – blocks the CCHF virus ovarian tumor domain protease. CCHFV vOTU protease, Pep-AMC fluorescence. inhibition, % at 11.5 µM. 370,000 tested, 0.55% active; in the data active means inhibition above about 30%; further: 0% = vehicle wells with enzyme and 100% = no enzyme wells
* marks the source's active call; other numbers are inactive results.

`CCCCSc1cc(=O)n(-c2ccccc2)nc1C(=O)OCC` gave PrP UTR inh -1, SARS 3CLpro inh 1, PrPC surface inh -4 and CCHFV vOTU inh 1.
Screening CSc1ccccc1NC(=O)CN(C)C(=O)CNC(=O)c1ccc(Oc2ccccc2)cc1 returned PrPC surface inh 11 and CCHFV vOTU inh 7.
Screening CC(C)(C)OC(=O)NCCCCCNC(=O)c1nc[nH]c1C(=O)NCc1ccc(CNC(=O)OC(C)(C)C)cc1 returned PrP UTR inh -6, PrPC surface inh 25* and CCHFV vOTU inh 25.
`COC1=C(N)C(=O)c2nc(-c3nc(C(=O)O)c(C)c(-c4ccc(OC)c(OC)c4O)c3N)ccc2C1=O` gave PrP UTR inh 23 and SARS 3CLpro inh 0.
`O=c1cc2c(nn1Cc1ccc(Cl)cc1)-c1ccccc1CC2` gave PrP UTR inh -1, SARS 3CLpro inh 8, PrPC surface inh 7 and CCHFV vOTU inh 33*.
Screening CCOc1cccc(C(=O)Nc2ccc3[nH]ncc3c2)c1 returned PrP UTR inh -67, SARS 3CLpro inh 4, PrPC surface inh -3 and CCHFV vOTU inh 1.
For CC1CCCCN1C(=O)Cn1c(=O)n(C2CCCCC2)c(=O)c2ccccc21 (stereo unspecified) the results were PrP UTR inh -7, SARS 3CLpro inh 2, PrPC surface inh 1 and CCHFV vOTU inh 12.
For CCOc1ccc(C(=O)NCc2ccccn2)cc1 the results were PrP UTR inh -11 and SARS 3CLpro inh -3.
Screening CCOCCCn1c(SCC(=O)NC2CCCCC2)nc2ccccc2c1=O returned PrPC surface inh -7 and CCHFV vOTU inh -7.
Screening O=C1C2C3CCCC3=C3CCCC3C2C(=O)N1c1cccc(Cl)c1 (stereo unspecified) returned PrP UTR inh -1, SARS 3CLpro inh 2, PrPC surface inh -3 and CCHFV vOTU inh -11.
`CC1Cc2ccccc2N1C(=O)C1CCCN(S(=O)(=O)c2cccc3nsnc23)C1` (stereo unspecified) gave PrP UTR inh 4, SARS 3CLpro inh 12*, PrPC surface inh -13 and CCHFV vOTU inh -6.
Screening C=CCSc1nsc(NC(=O)Nc2ccc(F)cc2)n1 returned PrP UTR inh -11, SARS 3CLpro inh 5, PrPC surface inh 37* and CCHFV vOTU inh -3.
`O=C1C(C=NCCCn2ccnc2)=C(O)c2ccccc21` gave PrP UTR inh -21, SARS 3CLpro inh -5, PrPC surface inh -13 and CCHFV vOTU inh 14.
For Cc1ccc(-c2nc(-c3ccccc3)no2)c(Cl)c1 the results were PrP UTR inh 65*, SARS 3CLpro inh -2, PrPC surface inh -1 and CCHFV vOTU inh 7.
For Cc1cc(C(=O)CSc2ccc(F)cc2)cc(C)c1OC(=S)N(C)C the results were PrP UTR inh 68*, SARS 3CLpro inh 5, PrPC surface inh 7 and CCHFV vOTU inh 7.
For O=C(O)c1ccc2c(c1)[C@@H]1C=CC[C@@H]1[C@H](c1ccccn1)N2 the results were PrP UTR inh -18, SARS 3CLpro inh 4, PrPC surface inh 15 and CCHFV vOTU inh 54*.
`O=C(Sc1cccc2cccnc12)c1ccc(F)cc1` gave SARS 3CLpro inh 0, PrPC surface inh 28* and CCHFV vOTU inh 0.
Screening O=C(c1ccco1)[C@@H]1[C@@H]2C(=O)N(c3ccccc3)C(=O)[C@@H]2C2c3ccccc3C=CN21 (stereo partly specified) returned PrP UTR inh -29, SARS 3CLpro inh -1, PrPC surface inh -3 and CCHFV vOTU inh 96*.
CSc1nnnn1CCn1nnnc1SC was read as PrP UTR inh -1, SARS 3CLpro inh 8, PrPC surface inh 36* and CCHFV vOTU inh 1.
Screening O=C(NCc1ccncc1)C(=O)N/N=C/c1cccnc1 returned PrP UTR inh 1, SARS 3CLpro inh -6, PrPC surface inh -8 and CCHFV vOTU inh -9.
Screening CCCCC1=CC2=C(c3ccco3)C(=O)C(C)(OC(=O)c3ccc(OC)cc3)C(=O)C2=CN1Cc1ccccc1 (stereo unspecified) returned PrP UTR inh -5, PrPC surface inh 31* and CCHFV vOTU inh 5.
For CN(C)S(=O)(=O)N1CCC(Oc2ccc(C(=O)NC3CCOC(C)(C)C3)cc2)CC1 (stereo unspecified) the results were PrP UTR inh -7, SARS 3CLpro inh -1, PrPC surface inh -1 and CCHFV vOTU inh 14.
Screening O=C1CC(c2ccco2)Cc2nc(Nc3ccc(F)cc3)ncc21 (stereo unspecified) returned PrP UTR inh -13, SARS 3CLpro inh 9, PrPC surface inh -4 and CCHFV vOTU inh 7.
`On1ccccc1=S` gave PrP UTR inh -37, PrPC surface inh 42* and CCHFV vOTU inh 15.

High-throughput results: PubChem BioAssay, several laboratories
